Results as given in PubChem BioAssay AID1251 (SRMLSC, 2008).
Screen size: about 200,000 compounds; about 720 (0.36%) were called active. This is one part of a sample in which actives are shown more often than they occur. No stated cut-off is given here; in the data, active means inhibition above about 30%; inactive means the rest, inconclusive results apart.

Assay: antivirals against arbovirus infection, primary screen, cell-based, full library, 10K replicate subset (AID 1251)
Details: arbovirus infection cell-based antiviral screen, at 10 µM, active compounds read high
For `COc1ccc2cc(CCl)c(Cl)nc2c1`, the inhibition was -7.11% (inactive).
In the case of `Cc1cc(C)c2nc(SCC(=O)N(C)C3CCS(=O)(=O)C3)cc(C)c2c1` (stereo not given), the inhibition is reported as -6.1% (inactive).
With `Cc1cc2ccccc2n1CCC(=O)O` the inhibition was 4.57% (inactive).
With `O=C(Nc1ccn(Cc2ccccc2)n1)c1n[nH]c([N+](=O)[O-])c1Cl` the inhibition was 50.2% (active).
In the case of `Cc1cc(=O)[nH]c(SCC(N)=O)c1C#N`, the inhibition is reported as 4.32% (inactive).
With `COc1ccccc1N1CCN(CCCCOc2ccc(F)cc2)CC1` the inhibition was 13.4% (inactive).
For `N#Cc1ccc(C(=O)Nc2nc(-c3cccs3)c(C(=O)C(F)(F)F)s2)cc1`, the inhibition was 2.83% (inactive).
In the case of `COC(=O)c1ccc(NC(=O)c2cc(Cl)ccc2OC)cc1`, the inhibition is reported as -17.6% (inactive).
In the case of `C/C(CCc1ccccc1)=N\NC(=O)c1ccc(CN2CCOCC2)cc1`, the inhibition is reported as -3.19% (inactive).
With `C/C(=N\N=C(N)N)c1ccc(Cl)cc1` the inhibition was -24.2% (inactive).
With `CCCc1nc(NCc2ccc3c(c2)OCO3)c2nnn(Cc3ccccc3Cl)c2n1` the inhibition was -16.2% (inactive).
In the case of `COCc1c(C(=O)OCc2c(C)noc2C)oc2ccccc12`, the inhibition is reported as 3.37% (inactive).
With `NC(=O)CC[C@@H]1NC(=O)[C@@H]2CCCN2C(=O)c2cc([N+](=O)[O-])cc(F)c2NCCC[C@@H](C(N)=O)NC1=O` the inhibition was 8.77% (inactive).
With `CCn1c(Cc2ccccc2)nnc1SCc1nc2ccccc2c(=O)[nH]1` the inhibition was 5.28% (inactive).
In the case of `CCn1c(COc2c(C)cccc2C)nnc1SCc1nc2ccccc2c(=O)[nH]1`, the inhibition is reported as 0.34% (inactive).
For `O=C(COC(=O)C12CC3CC(CC(O)(C3)C1)C2)NC12CC3CC(CC(C3)C1)C2`, the inhibition was 5.43% (inactive).
With `Cc1c(Cl)cccc1NC(=S)NCc1ccc2c(c1)OCO2` the inhibition was -9.04% (inactive).
For `COCCn1c(C)cc(C(=O)CSc2nc3ccccc3c(=O)n2C(C)COC)c1C` (stereo not given), the inhibition was 8.78% (inactive).
In the case of `COc1ccc(CCCc2nnc(SCc3nc4ccccc4c(=O)[nH]3)n2C)cc1`, the inhibition is reported as 31.9% (active).
With `COc1cc(OC)cc(C(=O)OCC(=O)Nc2sccc2C(N)=O)c1` the inhibition was 4.53% (inactive).
With `O=C(CNCc1ccc(F)cc1)Nc1ccccc1-c1ccccc1` the inhibition was -16.4% (inactive).
With `CCOC(=O)C(=Cc1ccccc1OC)C(=O)OCC` the inhibition was 1.92% (inactive).
In the case of `CCOc1ncccc1C(=O)N(C)CC(=O)Nc1ccc(F)cc1`, the inhibition is reported as -2.52% (inactive).
In the case of `O=C(Nc1ccn(Cc2ccccc2)n1)c1cccc(F)c1`, the inhibition is reported as -18.6% (inactive).
In the case of `CCCCCOc1ccc(CSC2=NCCN2)cc1[N+](=O)[O-]`, the inhibition is reported as -7.5% (inactive).
For `CCCCCC(=O)NC(=S)NNC(=O)c1ccc([N+](=O)[O-])cc1`, the inhibition was -18% (inactive).
In the case of `Cc1ccc(N2CCN(C3=NC(=O)/C(=C\c4cccs4)S3)CC2)cc1`, the inhibition is reported as 6.43% (inactive).
With `COc1ccc(CCn2ccc(O)c(Cc3ccc(Cl)cc3Cl)c2=O)cc1OC` the inhibition was 5.76% (inactive).
For `CC(=O)Nc1ccc(NC(=O)COc2ccccc2C(=O)Nc2cccc(Cl)c2Cl)cc1`, the inhibition was 33.1% (active).
In the case of `CCCn1c(N)c(C(=O)CSc2nnc(-c3cccnc3)n2-c2ccc(C)cc2C)c(=O)[nH]c1=O`, the inhibition is reported as 6.05% (inactive).
With `O=c1c2c(ncn1Cc1ccccc1)nc1n2CCC1` the inhibition was -1.22% (inactive).
For `COc1cc(NS(=O)(=O)c2ccc(NC(=O)c3ccc(S(=O)(=O)N4CCCCC4)cc3)cc2)ncn1`, the inhibition was -0.14% (inactive).
For `Cc1ccc(Cl)c(NC(=O)CN2CCN(C=O)CC2)c1`, the inhibition was 5.23% (inactive).
In the case of `CCN(C(=O)COC(=O)c1cc(S(=O)(=O)N2CCc3ccccc32)ccc1OC)C1CCS(=O)(=O)C1` (stereo not given), the inhibition is reported as 7.54% (inactive).
For `O=C(CSc1ncn[nH]1)NCc1ccc2c(c1)OCO2`, the inhibition was 2.87% (inactive).
For `Cc1ccc2nsnc2c1S(=O)(=O)N1CCCC1C(=O)O` (stereo not given), the inhibition was 1.07% (inactive).
For `CCn1c(CSCc2c(Cl)cccc2Cl)n[nH]c1=S`, the inhibition was 10.9% (inactive).
In the case of `CCOc1ccc(Br)cc1S(=O)(=O)Nc1cccc(S(=O)(=O)N(CC)CC)c1`, the inhibition is reported as 2.51% (inactive).
With `COc1ccc2c(c1)CCC/C2=N\OC(=O)c1ccccc1F` the inhibition was -1.6% (inactive).
With `CN(C)c1ccc(C(CC(=O)O)C(=O)O)cc1` (stereo not given) the inhibition was 2.46% (inactive).
With `O=c1nc(N/N=C/c2ccco2)cn[nH]1` the inhibition was -4.7% (inactive).
In the case of `Cc1ccc(N2C(=O)C(CC(=O)Nc3cccc(F)c3)N(CCc3ccncc3)C2=O)cc1` (stereo not given), the inhibition is reported as 7.79% (inactive).
With `CN(CC(=O)Nc1ccc(S(=O)(=O)N2CCCC2)cc1)Cc1ccc(Cl)c(Cl)c1` the inhibition was -4.82% (inactive).
For `COc1cccc(-n2c(SCC(=O)c3c[nH]c4ccccc34)nc3ccccc3c2=O)c1`, the inhibition was 5.13% (inactive).
With `CCSc1nnc(NC(=O)c2ccc(C)cc2)s1` the inhibition was 33.2% (active).
For `COc1cccc(CNn2cn[nH]c2=S)c1OCc1ccccc1`, the inhibition was -1.17% (inactive).
With `O=C(c1ccncc1)N1CCN(c2ccc3ccccc3n2)CC1` the inhibition was 5.37% (inactive).
With `O=C(COc1ccccc1Cl)Nc1ccc(C(=O)c2ccc(C(=O)O)cc2)cc1` the inhibition was 1.44% (inactive).
For `COc1ccc(CCNC(=O)/C(C#N)=C2\N=C(NC(=O)c3cccs3)c3ccccc32)cc1`, the inhibition was 1.79% (inactive).
With `Cc1ccc(-c2cc(C(F)(F)F)n3ncc(C(=O)N4CCCCC4c4cccnc4)c3n2)cc1` (stereo not given) the inhibition was -9.25% (inactive).
In the case of `CC(=O)NC(NC(=S)Nc1c(C)n(C)n(-c2ccccc2)c1=O)C(Cl)(Cl)Cl` (stereo not given), the inhibition is reported as 7.15% (inactive).
For `CCc1ccc(/C=C2\SC(N3CCOCC3)=NC2=O)cc1`, the inhibition was -6.68% (inactive).
With `Cc1cc(C(=O)NNC(=O)CCC2CCCCC2)c(C)o1` the inhibition was -2.2% (inactive).
For `Cc1cc(C)c(NC(=O)c2oc3ccccc3c2COc2ccccc2)c(C)c1`, the inhibition was 32.5% (active).
In the case of `COc1ccccc1C(=O)Nn1c(-c2cccs2)nc2ccccc2c1=O`, the inhibition is reported as -3.21% (inactive).
For `CCOC(=O)c1oc2ccccc2c1NC(=O)c1cccs1`, the inhibition was -1.76% (inactive).
With `CCOC(=O)c1sc(=S)n2c1[nH]c(=O)c1ccc(C(=O)OC)cc12` the inhibition was 32.4% (active).
With `CCOC(=O)c1sc(=S)n(-c2cccc(OC)c2)c1N` the inhibition was 0.93% (inactive).
For `CCSc1nnc(NC(=O)Cc2ccccc2OC)s1`, the inhibition was 3.03% (inactive).
In the case of `CN(C)CCCNC(=O)/C=C/c1ccc(OCc2c(F)cccc2Cl)cc1`, the inhibition is reported as -27.3% (inactive).
